Reference: the supplement of paper PMC11732987, “Enantioselective OTUD7B fragment discovery through chemoproteomics screening and high-throughput optimisation” (Communications Chemistry, 2025)

Legend:
Test in all cases: log2 ratio of Biotin-Ahx-Ub-VS probe labelling (fragment/DMSO); higher = less target engagement (more negative = stronger competition), active = hit call of the paper (q ≤ 0.05, log2 ratio ≤ -1)
Conditions in all cases: compound concentration: 200 uM; treatment time: 3 h
USP34 = USP34 (UniProt Q70CQ2)
Method in brief: (§1)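 Labelled DUBs from HEK293T lysate were NeutrAvidin-enriched, digested with LysC and trypsin, and run by diaPASEF LC-MS/MS. Before that, each 495 µg sample in Tris/CHAPS/IGEPAL buffer with protease inhibitors was treated in triplicate with fragment at 200 µM or vehicle for 3 h, then with Biotin-Ahx-Ub-VS at 0.5 µM final for 1 h. Values are average log2 ratios of fragment over vehicle by unpaired t-test, based on global-median-normalised Spectronaut label-free quantities from proteins with ≥2 unique peptides.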

USP36 = target: T1, USP36 (UniProt Q9P275)
T1 sequence (whole entry): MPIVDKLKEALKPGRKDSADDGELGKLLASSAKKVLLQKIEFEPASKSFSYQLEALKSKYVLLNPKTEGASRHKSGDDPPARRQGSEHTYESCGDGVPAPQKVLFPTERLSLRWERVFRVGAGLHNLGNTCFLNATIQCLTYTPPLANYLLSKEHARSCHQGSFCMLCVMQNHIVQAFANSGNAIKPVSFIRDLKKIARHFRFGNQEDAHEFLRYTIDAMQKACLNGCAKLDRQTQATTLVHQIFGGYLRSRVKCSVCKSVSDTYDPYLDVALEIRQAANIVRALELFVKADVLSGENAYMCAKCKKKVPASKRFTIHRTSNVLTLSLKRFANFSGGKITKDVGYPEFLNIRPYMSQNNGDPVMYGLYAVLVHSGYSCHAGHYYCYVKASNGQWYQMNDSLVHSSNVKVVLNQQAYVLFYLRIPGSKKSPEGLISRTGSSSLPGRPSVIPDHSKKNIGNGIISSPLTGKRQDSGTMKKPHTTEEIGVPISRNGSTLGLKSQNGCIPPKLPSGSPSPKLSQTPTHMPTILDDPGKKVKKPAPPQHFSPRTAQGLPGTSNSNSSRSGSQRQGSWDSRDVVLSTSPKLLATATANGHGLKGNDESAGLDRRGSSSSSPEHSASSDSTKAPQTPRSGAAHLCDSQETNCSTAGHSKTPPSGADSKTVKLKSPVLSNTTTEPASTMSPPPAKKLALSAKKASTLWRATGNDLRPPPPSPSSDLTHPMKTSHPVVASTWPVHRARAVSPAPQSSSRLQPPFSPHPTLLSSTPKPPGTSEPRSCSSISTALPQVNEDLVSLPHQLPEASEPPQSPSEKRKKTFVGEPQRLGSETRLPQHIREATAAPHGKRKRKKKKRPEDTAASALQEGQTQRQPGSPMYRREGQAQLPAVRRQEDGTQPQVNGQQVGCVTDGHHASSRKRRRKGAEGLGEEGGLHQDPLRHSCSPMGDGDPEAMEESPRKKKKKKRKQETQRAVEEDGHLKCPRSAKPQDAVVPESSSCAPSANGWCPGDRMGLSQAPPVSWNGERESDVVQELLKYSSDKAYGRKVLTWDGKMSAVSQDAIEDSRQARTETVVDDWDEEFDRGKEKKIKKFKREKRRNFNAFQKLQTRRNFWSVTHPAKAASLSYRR
Method in brief: as §1

USP38 = target: T2, USP38 (UniProt Q8NB14)
T2 sequence (whole entry): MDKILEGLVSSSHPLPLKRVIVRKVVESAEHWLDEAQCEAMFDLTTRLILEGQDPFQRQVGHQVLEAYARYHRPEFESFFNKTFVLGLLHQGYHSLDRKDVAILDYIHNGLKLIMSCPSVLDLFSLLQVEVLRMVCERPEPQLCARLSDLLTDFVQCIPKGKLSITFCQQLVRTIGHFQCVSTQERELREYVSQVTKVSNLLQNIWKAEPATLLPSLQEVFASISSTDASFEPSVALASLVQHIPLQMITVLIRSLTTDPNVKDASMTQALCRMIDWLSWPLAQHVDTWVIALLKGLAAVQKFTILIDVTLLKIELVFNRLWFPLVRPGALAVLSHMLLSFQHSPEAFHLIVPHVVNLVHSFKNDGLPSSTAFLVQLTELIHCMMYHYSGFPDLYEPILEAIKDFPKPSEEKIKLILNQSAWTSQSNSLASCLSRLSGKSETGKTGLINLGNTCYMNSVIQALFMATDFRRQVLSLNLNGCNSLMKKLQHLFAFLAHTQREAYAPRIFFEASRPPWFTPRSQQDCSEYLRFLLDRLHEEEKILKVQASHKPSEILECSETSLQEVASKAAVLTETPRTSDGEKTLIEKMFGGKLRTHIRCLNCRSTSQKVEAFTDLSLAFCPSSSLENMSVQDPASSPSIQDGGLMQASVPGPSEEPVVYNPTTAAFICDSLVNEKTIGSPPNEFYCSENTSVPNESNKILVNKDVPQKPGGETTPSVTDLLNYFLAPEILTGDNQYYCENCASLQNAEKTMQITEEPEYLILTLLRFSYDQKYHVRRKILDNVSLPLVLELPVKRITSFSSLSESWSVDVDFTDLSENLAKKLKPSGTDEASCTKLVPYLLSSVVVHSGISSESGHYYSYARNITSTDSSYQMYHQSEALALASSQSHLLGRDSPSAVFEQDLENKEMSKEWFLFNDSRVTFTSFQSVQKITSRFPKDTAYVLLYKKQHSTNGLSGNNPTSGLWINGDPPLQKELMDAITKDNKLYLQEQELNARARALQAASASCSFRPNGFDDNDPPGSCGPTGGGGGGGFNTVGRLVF
Method in brief: as §1

USP39 = target: T3, USP39 (UniProt Q53GS9)
T3 sequence (whole entry): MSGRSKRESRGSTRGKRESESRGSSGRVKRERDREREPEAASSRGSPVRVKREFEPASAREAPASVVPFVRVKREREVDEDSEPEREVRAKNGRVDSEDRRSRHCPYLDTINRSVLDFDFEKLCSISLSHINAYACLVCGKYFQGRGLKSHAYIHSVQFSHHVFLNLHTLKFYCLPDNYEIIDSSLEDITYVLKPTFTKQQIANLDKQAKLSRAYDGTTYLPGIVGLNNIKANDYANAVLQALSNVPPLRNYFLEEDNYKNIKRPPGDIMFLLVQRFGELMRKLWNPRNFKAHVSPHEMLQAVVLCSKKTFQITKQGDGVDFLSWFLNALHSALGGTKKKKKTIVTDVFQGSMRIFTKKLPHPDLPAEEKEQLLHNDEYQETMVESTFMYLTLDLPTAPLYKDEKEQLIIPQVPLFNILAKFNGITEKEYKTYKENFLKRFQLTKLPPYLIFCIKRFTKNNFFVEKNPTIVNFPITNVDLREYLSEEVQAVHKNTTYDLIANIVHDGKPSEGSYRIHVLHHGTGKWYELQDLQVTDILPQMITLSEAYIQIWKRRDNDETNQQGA
Method in brief: as §1

USP4 = target: T4, USP4 (UniProt Q13107)
T4 sequence (whole entry): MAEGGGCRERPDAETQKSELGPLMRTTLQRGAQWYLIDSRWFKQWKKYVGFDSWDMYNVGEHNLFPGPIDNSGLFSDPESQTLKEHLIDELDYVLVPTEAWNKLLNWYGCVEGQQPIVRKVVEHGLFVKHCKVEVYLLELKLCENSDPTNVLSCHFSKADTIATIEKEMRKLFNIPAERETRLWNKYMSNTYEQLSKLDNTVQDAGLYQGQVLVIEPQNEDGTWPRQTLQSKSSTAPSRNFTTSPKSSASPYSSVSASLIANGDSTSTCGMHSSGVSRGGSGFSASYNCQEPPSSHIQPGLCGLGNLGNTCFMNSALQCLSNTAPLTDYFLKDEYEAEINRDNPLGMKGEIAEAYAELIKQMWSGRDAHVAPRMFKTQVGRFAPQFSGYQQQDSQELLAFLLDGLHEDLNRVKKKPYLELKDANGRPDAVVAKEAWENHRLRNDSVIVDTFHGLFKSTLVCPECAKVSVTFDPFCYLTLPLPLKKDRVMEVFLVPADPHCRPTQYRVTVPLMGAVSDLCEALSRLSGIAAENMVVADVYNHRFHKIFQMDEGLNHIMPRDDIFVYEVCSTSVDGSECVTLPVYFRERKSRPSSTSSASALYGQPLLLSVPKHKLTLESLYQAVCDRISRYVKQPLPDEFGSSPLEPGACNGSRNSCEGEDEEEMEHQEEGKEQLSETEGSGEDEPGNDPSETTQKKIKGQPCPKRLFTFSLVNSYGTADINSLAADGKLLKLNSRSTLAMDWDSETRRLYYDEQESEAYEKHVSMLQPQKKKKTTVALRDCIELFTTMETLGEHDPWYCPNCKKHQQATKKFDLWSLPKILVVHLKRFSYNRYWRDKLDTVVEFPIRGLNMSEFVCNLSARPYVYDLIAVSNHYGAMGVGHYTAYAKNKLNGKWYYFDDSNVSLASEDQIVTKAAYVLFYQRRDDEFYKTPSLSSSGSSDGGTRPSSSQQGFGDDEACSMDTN
Method in brief: as §1

Measured: log2 ratio of Biotin-Ahx-Ub-VS probe labelling

Sequence of USP34 (Q70CQ2 whole entry, the tested form may be a part): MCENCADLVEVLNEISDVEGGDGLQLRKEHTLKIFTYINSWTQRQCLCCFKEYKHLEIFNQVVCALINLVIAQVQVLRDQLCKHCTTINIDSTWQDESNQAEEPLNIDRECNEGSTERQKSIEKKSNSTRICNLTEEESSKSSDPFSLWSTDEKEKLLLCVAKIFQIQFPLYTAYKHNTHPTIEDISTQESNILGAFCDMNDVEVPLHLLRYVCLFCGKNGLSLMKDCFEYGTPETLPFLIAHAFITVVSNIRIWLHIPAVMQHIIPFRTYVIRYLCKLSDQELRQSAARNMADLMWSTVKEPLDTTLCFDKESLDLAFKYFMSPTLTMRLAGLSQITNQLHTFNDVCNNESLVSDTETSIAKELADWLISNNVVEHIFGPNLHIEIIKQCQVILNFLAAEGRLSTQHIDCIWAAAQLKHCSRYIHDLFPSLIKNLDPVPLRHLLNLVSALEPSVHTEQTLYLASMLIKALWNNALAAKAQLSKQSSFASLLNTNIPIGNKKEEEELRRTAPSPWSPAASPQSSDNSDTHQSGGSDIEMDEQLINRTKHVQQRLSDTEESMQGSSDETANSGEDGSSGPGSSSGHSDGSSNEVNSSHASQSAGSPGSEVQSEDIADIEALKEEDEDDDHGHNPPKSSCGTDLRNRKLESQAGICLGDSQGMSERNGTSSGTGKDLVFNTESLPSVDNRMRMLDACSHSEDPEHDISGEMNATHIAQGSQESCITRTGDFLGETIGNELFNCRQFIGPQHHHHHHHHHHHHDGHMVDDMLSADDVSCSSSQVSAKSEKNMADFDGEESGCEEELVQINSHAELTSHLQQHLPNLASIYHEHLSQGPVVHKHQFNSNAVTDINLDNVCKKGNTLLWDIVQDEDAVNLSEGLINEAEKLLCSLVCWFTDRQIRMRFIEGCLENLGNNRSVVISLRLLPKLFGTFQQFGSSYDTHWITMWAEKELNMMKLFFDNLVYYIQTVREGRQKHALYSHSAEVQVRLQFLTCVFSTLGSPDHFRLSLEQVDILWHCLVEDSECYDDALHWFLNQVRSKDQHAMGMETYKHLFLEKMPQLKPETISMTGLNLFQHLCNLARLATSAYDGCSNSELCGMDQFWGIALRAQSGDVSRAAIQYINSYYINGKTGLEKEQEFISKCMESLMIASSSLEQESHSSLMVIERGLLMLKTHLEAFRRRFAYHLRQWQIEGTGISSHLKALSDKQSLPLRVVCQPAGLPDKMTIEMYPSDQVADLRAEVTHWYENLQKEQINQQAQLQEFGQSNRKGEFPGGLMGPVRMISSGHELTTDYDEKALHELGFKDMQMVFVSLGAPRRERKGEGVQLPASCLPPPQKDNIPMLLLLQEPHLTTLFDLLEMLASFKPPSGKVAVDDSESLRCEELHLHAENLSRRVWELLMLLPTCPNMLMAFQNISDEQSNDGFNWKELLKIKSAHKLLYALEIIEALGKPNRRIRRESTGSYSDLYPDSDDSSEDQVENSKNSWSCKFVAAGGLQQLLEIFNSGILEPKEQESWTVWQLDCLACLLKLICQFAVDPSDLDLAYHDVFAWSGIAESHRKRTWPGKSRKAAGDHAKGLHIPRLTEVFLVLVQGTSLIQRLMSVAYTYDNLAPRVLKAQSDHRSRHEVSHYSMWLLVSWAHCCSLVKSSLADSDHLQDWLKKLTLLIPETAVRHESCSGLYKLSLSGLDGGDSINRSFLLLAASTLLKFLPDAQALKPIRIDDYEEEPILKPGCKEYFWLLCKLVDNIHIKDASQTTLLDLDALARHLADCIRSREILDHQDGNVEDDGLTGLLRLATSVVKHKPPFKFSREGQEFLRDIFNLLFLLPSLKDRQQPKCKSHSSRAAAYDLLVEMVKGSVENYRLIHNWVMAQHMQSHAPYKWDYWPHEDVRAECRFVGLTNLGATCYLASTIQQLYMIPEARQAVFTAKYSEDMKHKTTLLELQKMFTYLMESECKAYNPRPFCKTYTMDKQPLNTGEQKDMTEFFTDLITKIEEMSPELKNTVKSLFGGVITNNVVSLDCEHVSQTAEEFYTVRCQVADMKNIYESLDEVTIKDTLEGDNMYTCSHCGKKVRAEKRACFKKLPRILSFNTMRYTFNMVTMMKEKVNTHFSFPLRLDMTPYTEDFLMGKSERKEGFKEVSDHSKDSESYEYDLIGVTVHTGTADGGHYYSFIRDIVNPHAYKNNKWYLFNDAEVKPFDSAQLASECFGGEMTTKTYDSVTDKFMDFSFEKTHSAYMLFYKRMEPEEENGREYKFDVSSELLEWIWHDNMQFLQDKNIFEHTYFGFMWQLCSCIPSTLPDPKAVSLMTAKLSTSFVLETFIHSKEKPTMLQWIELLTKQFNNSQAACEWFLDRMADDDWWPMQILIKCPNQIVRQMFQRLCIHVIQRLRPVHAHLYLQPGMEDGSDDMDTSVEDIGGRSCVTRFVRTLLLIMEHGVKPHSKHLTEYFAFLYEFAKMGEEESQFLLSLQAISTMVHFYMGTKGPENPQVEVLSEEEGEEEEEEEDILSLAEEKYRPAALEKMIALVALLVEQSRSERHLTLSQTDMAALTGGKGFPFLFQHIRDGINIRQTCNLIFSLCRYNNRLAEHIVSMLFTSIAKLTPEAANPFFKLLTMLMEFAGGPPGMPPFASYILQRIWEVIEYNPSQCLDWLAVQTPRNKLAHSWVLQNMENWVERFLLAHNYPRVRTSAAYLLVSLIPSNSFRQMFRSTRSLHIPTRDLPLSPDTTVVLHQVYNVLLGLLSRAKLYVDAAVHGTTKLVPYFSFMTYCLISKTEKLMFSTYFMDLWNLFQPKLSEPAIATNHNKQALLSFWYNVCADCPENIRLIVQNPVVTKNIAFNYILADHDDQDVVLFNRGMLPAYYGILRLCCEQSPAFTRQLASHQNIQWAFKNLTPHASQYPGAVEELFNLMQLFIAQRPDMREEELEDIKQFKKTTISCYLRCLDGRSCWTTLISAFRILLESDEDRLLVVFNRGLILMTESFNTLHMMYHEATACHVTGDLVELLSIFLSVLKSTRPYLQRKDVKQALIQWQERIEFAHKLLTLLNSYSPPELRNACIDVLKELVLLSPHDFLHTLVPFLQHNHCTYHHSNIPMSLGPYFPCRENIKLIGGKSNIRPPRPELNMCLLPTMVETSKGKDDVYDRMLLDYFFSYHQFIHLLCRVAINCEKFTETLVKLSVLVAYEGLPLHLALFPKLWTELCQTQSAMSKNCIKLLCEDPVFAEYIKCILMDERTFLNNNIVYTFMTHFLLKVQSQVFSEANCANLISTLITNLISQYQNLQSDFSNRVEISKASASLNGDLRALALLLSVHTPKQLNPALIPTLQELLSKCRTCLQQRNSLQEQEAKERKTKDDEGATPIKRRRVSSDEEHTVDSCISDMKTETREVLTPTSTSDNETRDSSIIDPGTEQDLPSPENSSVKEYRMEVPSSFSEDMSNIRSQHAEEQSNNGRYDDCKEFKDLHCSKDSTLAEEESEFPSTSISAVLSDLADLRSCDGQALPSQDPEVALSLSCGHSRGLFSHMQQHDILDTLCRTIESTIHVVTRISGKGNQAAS

COc1ccc(-c2csc(NC(=O)CCl)n2)cc1
inactive: USP34 -0.405 | USP36 -0.137 | USP38 -0.188 | USP39 0.0959 | USP4 -0.299
